Reference: PubChem BioAssay (NCI)
The panel holds about 83,000 compounds, 20% with a hit somewhere; the sample as a whole holds those more often.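 How to read the values: 0–100, growth inhibition (40 = 60% inhibited); 0, no net growth; -100 to 0, cell death (-40 = 40% of starting cells died; -100 = all dead).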 Values without a mark were called inactive. Calls of active or inactive are those of the source.

System: COLO 205 colon
Assay: NCI-60 one-dose screen, 48 h (100 = growth as untreated, 0 = no growth, -100 = all killed)
Conditions: 10 µM unless noted
Procedure: Cells are grown in 96 well plates and exposed to the test compound for 48 hours. Compounds are tested at a single concentration, which is 10^-5 M for most compounds. The reported endpoint is percent growth (GI% or GIPRCNT), where numbers from 0 - 100% represent growth inhibition, and numbers from -100% - 0 represent cell death. For example, a value of 40 represents 60% growth inhibition. A value of 0 means no net growth occurred over the course of the experiment. A value of -40 indicates 40% of cells at the beginning of the experiment died by the end of the experiment. A value of -100 means all cells are dead at the end of the experiment.
NCI-60 Human Tumor Cell Lines Screen was performed using the standard one-dose NCI protocol, which is described in more detail at https://dtp.cancer.gov/discovery_development/nci-60/default.htm.
Compounds with GIPRCNT values below 10 were considered active. Activity score was based on GIPRCNT using the following formula: […]
Score is 0 for GIPRCNT values of 100 or above, 50 for GIPRCNT values of 0, and 100 for GIPRCNT values of -100.

Row | Structure (SMILES) | growth
1 | Nc1ncc(-c2ccc3ncnc(N4CCc5cc(F)c(Cl)cc54)c3c2)cc1CO | -21.9% (active)
2 | CN(C)CCCOc1c2ccccc2nc2c1oc1ccc(Cl)cc12 | -24.5% (active)
3 | O=C(N/N=C/c1ccco1)c1[nH]c2ccc(Br)cc2c1-c1ccccc1 | -35.2% (active)
4 | COc1ccc2[nH]cc(-c3cc(N)n4nc(-c5c[nH]c6ccc(OC)cc56)cc4n3)c2c1 | -54.3% (active)
5 | COc1cc(OC)c(S(=O)(=O)NNC(=O)c2ccncc2)cc1C(=O)/C=C/c1ccc(C)cc1 | 99%
6 | Cc1c(Nc2nnc(SCC(=O)Nc3sc4c(c3C#N)CCCC4)s2)c(=O)n(-c2ccccc2)n1C | 118%
7 | CC1=C(C)C(=O)C(Nc2cccc(C(F)(F)F)c2)=C(Cl)C1=O | 102%
8 | Cn1cc(-c2cc(N)n3nc(-c4cn(C)c5ccc(Br)cc45)cc3n2)c2cc(Br)ccc21 | 118%
9 | O=C1Nc2ccccc2Oc2ccc(S(=O)(=O)CC3CO3)cc21 (stereo not given) | 50.1%
10 | Clc1ccc2c(NCCCN3CCOCC3)c3oc4ccc(Cl)cc4c3nc2c1 | 44.5%
11 | CC(=O)Oc1ccccc1C(=O)Nc1cc(C(C)C)ccc1C | 92.7%
12 | Clc1ccc(Cc2nnc3sc(-c4cccnc4)nn23)cc1 | 115%
13 | Nc1c(C(=O)Nc2ccc(Cl)cc2)sc2nc(-c3cnccn3)cc(-c3cccs3)c12 | 95.7%
14 | Cc1[nH]nc2ncc(C#Cc3cncc(C(=O)Nc4ccc(CN5CCN(C)CC5)c(C(F)(F)F)c4)c3)cc12 | -25.6% (active)
15 | CSCCC(C(=O)O)N1C(=O)/C(=C/c2ccc(O)c(O)c2)SC1=S (stereo not given) | 123%
16 | O=C(CN1CCOCC1)NNc1ncnc2ccccc12 | 102%
17 | O=c1[nH]c2ccccc2cc1CSc1ccccc1Nc1nccc(-c2ccc(C(F)(F)F)cc2)n1 | 104%
18 | CN(C)CCCNc1c2ccc(Cl)cc2nc2c1oc1ccccc12 | 1.47% (active)
19 | N#Cc1ccc(/C=N/NC(=O)c2[nH]c3ccc(Br)cc3c2-c2ccccc2)s1 | -13.3% (active)
20 | N[C@@H](Cc1cn(-c2ccnc3ccccc23)nn1)C(=O)O | 112%

Row | Structure (SMILES) | growth
21 | NC(=O)c1cc(-c2ccc3ncnc(N4CCc5cc(F)c(Cl)cc54)c3c2)cnc1N | 54.8%
22 | Cc1ccc2c(n1)C(=O)C(Cl)=C(Nc1cccc(C(C)C)c1)C2=O | 112%
23 | Cc1ccc(C(=O)Nc2cccc(C(F)(F)F)c2)cc1Nc1nc(-c2cnccn2)nc2c1cnn2C | 20.4%
24 | c1ccc2c(NCCCn3ccnc3)c3oc4ccccc4c3nc2c1 | -30.9% (active)
25 | Cc1nc(-c2cc3ccccc3oc2=O)ccc1C(=O)/C=C/c1ccccn1 | 94.7%
26 | COc1ccc(-c2nc3ccc(-c4nnc(SCC(=O)Nc5ccc(C(=O)/C=C/c6ccccc6)cc5)o4)cc3[nH]2)cc1OC | 115%
27 | O=C1c2c(c3c4cc(Br)ccc4[nH]c3c3ccc4ccccc4c23)C(=O)N1CCO | 92%
28 | Cn1c(SCC(=O)Nc2ccc(-c3nc4ccc([N+](=O)[O-])cc4[nH]3)cc2)nc2ccccc2c1=O | 98.4%
29 | Nc1c(C(=O)c2ccc(Br)cc2)oc2nc(-c3cnccn3)cc(-c3cccs3)c12 | 118%
30 | COc1ccc(/C=N/NC(=O)c2[nH]c3ccc(Br)cc3c2-c2ccccc2)o1 | -47.8% (active)
31 | CC(C)(C)Nc1nc2c(OCCc3ccccc3)cccn2c1-c1ccc(O)cc1 | 85.6%
32 | Cc1ccc(/C=C/c2nn3c(-c4ccco4)nnc3s2)cc1C | 126%
33 | C#Cc1nc(C2=C(C)C(OC(=O)CCC(=O)O)CC2)cs1 (stereo not given) | 122%
34 | CN(C)CCCNc1c2ccc(Cl)cc2nc2c1oc1ccc(Cl)cc12 | 34.2%
35 | COc1cc(/C=C/C(=O)c2cc(OC)c(OC)c(OC)c2)ccc1OCc1ccc(F)cc1 | 70%
36 | COc1cc(-c2ccc3ncnc(NC(C)c4ccccc4)c3c2)cnc1OC (stereo not given) | 72.9%
37 | COc1ccc(NC2=CC(=O)C(C)=C(C)C2=O)cc1 | 107%
38 | CC(=O)Oc1ccccc1C(=O)Nc1ccc(C(=O)/C=C/c2ccncc2)cc1 | 66%
39 | COc1cc(OC)c(C2C(Cl)C(=O)N2Nc2ncnc3ccccc23)cc1OC (stereo not given) | 125%
40 | Cc1ccc2ccc3ccc(C)nc3c2n1.Cc1ccc2ccc3ccc(C)nc3c2n1.Oc1c(Cl)cc(Cl)c2ccc(CN3CCCCC3)nc12.[Ru] | -74.2% (active)
